The full list was thinned out, with hits kept by preference.
Tgondii IFNg: inhibitors of Toxoplasma gondii growth with IFN-gamma; Toxoplasma gondii growth in IFN-gamma-treated host cells; stronger effect = lower value; activity change, negative = inhibition, % (no concentration beside the values); 69,000 compounds, 3.8% hits; AID 1259416; in the data active = activity change below about -70%, passing the limit was not always enough;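 also: host cells are HeLa cells infected with Toxoplasma gondii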
Of the large screens only hits and unclear results are named; the others gave an inactive call.

O=C(O)c1cc2n(n1)CCN(Cc1cn[nH]c1C1CCCCC1)C2	none
CC(C)c1ccc(NC(=O)CN2C(=O)CCc3cc(S(=O)(=O)N4CCOCC4)ccc32)cc1	none
Cc1cccc(S(=O)(=O)N2C[C@H]3C[C@H](C(=O)NC(C)C)[C@@H](C2)O3)c1	none
Cc1ccc(NC(=O)c2c(O)c3cccnc3n(-c3ccc(F)cc3)c2=O)cc1	none
CCN1c2cc(C)ccc2-n2cccc2C12CCN(C(=O)Nc1cccc(Cl)c1C)CC2	none
Cc1ccc2[nH]c(=O)c(-c3nc(-c4ccccc4Cl)no3)c(O)c2c1	none
COc1ccc(-c2nc(CN(c3ccccc3OC)S(=O)(=O)c3cccs3)c(C)o2)cc1	none
Cc1nnsc1C(=O)OCCN(C)c1ccc(C#N)cn1	none
CCCCN(CC)c1nc(C(=O)OCC)nc2ccccc12	Tgondii IFNg -87
COc1ccc(C2N(c3ccc(C)cc3)CCN2c2ccc(C)cc2)cc1OC	none
COc1cccc(-c2nc(C)c(-c3ccc(SCc4ccc(F)cc4)nn3)s2)c1	none
Cc1nnsc1CNC(=O)c1ccc(CSc2ccccn2)cc1	none
O=C1OCCN1CC(=O)N(CC#Cc1ccccc1)C1CCCC1	none
Nc1cc2ncnc(Nc3cccc(Br)c3)c2cc1N	none
CCCCN(Cc1ccc(C(=O)NO)cc1)C(=O)Nc1ccccc1	Tgondii IFNg -85
CCCCN(C)C(=O)c1ccc2ccc(N3CCN(CC4CC4)CC3)n2c1	none
Cc1ccc2nc(-c3ccc(NC(=O)c4ccc5c(c4)OCCO5)cc3)oc2c1	none
COc1ccc(CCC(=O)N2CCC3(CC2)Nc2ccc(Cl)cc2-n2cccc23)cc1	Tgondii IFNg -97.1
CC(C)N1CC(c2cc(N(C)C)nc(CN(C)C(=O)c3ccc4ncccc4c3)n2)CC1=O (centres undefined)	none
Cc1ccc2nsnc2c1NS(=O)(=O)NCc1ccccc1	none
COc1ccc(OC)c(Nc2ncnc3ccc(Br)cc23)c1	none
CN(C)CC1(O)CCN(C(=O)C2(c3ccc(Cl)cc3)CCC2)C1 (centres undefined)	none
Cc1[nH]c(/C=C2\C(=O)Nc3ccc(S(=O)(=O)N(C)c4cccc(Cl)c4)cc32)c(C)c1C(=O)N1CCN(C)CC1	none
Cc1c(-c2nnnn2-c2ccc(F)cc2)cnc2cc3c(cc12)OCO3	none
O=C(Nc1cccc(-c2nc3ccccc3o2)c1)c1ccccc1	none
Cc1ccc(CC(=O)Nc2ccc(-c3nc(Cn4cccn4)c(C)o3)cc2)cc1	none
COc1ccc(S(=O)(=O)N2CC3(CN(C(=O)CN(C)C)[C@@H](CO)c4c3c3ccc(OC)cc3n4C)C2)cc1	none
Cn1ccc(C(=O)N2CCCC(CCc3ccc(F)cc3)C2)cc1=O (centres undefined)	none
COc1ccccc1CNC(=O)c1ccc(-c2nc(CN3CCN(c4ccccc4)CC3)c(C)o2)cc1	Tgondii IFNg -109
Clc1ccccc1-c1nnc(Cc2cc(Br)sc2Br)o1	Tgondii IFNg -90.2
CC(C)Nc1nc2c(c(NC3CC3)n1)CCN(C(=O)c1ccco1)CC2	none
CN1CCN2CCN(C(=O)CCn3ccnc3)CC2C1 (centres undefined)	none
FCCN1CCC2(CC1)CC(NC1CCOCC1)c1ccccc1O2 (centres undefined)	none
Cc1nc(-c2cccs2)sc1-c1ccnn1C(=O)NC(C)C	none
Cc1ccc(NC2=CC(=O)c3sc(C)nc3C2=O)cc1	Tgondii IFNg -76
O=C(COc1ccccc1)N1CCC2(CC1)Nc1cc(F)ccc1-n1cccc12	none
O=C(Nc1ccccc1)N(Cc1ccc(Cl)cc1)Cc1nc2ccccc2c(=O)[nH]1	none
CCN1C(=O)CCc2cc(NC(=O)c3ccco3)ccc21	none
Cc1cccc(OCC(=O)N2CCC3(CC2)Nc2ccc(Cl)cc2-n2cccc23)c1	Tgondii IFNg -107
Cc1cc(C)n(-c2ncnc3sc(-c4ccccc4)cc23)n1	Tgondii IFNg -94
Cc1cccc(NC(=O)CN2C(=O)CCc3cc(S(=O)(=O)N4CCCCC4)ccc32)c1	none
COc1ccccc1-c1noc(-c2nnn(Cc3nc(-c4ccc(C)cc4)oc3C)c2C)n1	none
O=C(c1ccccc1)n1ccc(-c2cccs2)n1	none
CC(C)(C)OC(=O)N1CCC[C@H](C(=O)c2cccs2)C1	none
C=CCN1C(=O)CCC12CCN(Cc1c(C)noc1C)CC2	none
CC(C)c1noc(-c2cc(=O)n(CC(=O)NCc3ccc(Cl)cc3)c3ccccc23)n1	none
CCS(=O)(=O)N1CCc2nc(-c3cccc(F)c3)nc(NC3CC3)c2C1	none
Cc1ccccc1NC(=O)C(=O)NCCc1csc(-c2ccc(Cl)cc2)n1	none
CN(C)c1ncc2c(n1)[C@H]1CN(Cc3ccccc3F)C[C@@H]1S(=O)(=O)C2	Tgondii IFNg -103
CN(C)CCCN1c2ccccc2CCc2ccccc21	none
O=C(Nc1ccc(Cl)cc1)Nc1ccc(-c2nc(-c3ccccc3)co2)cc1	none
Cc1cccc(-c2nnc(-c3nc(NCc4ccc(C)o4)c4ccccc4n3)o2)c1	Tgondii IFNg -80
OC(c1ccccc1)C1CCN(CCc2ccccc2)CC1 (centres undefined)	none
C[C@]12C[C@H](O)[C@H]3[C@@H](CCC4=CC(=O)CC[C@@]43C)[C@@H]1CC[C@@H]2C(=O)CO	none
